The panel holds about 83,000 compounds, 20% with a hit somewhere; the sample as a whole holds those more often.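 Negative percent growth values reflect cell death: -40 means 40% of the cells present at the start died, and -100 means all died.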 Values without a mark were called inactive. Active and inactive are the calls of the source. How the source made its calls: active means growth percent below 10; inactive means the rest.
How the values were obtained:
Assay in all cases: NCI-60 one-dose screen, 48 h (100 = growth as untreated, 0 = no growth, -100 = all killed)
Conditions in all cases: 10 µM
NCI-H23 lung = system: NCI-H23 lung
NCI-H226 lung = system: NCI-H226 lung
NCI-H322M lung = system: NCI-H322M lung
HOP-62 NSCLC = system: HOP-62 NSCLC
NCI-H460 lung = system: NCI-H460 lung
HOP-92 NSCLC = system: HOP-92 NSCLC
NCI-H522 lung = system: NCI-H522 lung
A549/ATCC NSCLC = system: A549/ATCC NSCLC
786-0 renal = system: 786-0 renal
COLO 205 colon = system: COLO 205 colon
DU-145 prostate = system: DU-145 prostate
K-562 leukemia = system: K-562 leukemia
MDA-MB-231 breast = system: MDA-MB-231 breast
RXF 393 renal = system: RXF 393 renal
SF-268 CNS = system: SF-268 CNS
SF-295 CNS = system: SF-295 CNS
SF-539 CNS = system: SF-539 CNS
UACC-257 melanoma = system: UACC-257 melanoma
M14 melanoma = system: M14 melanoma
MALME-3M melanoma = system: MALME-3M melanoma

Compound | growth (NCI-H23 lung) [%] | growth (NCI-H226 lung) [%] | growth (NCI-H322M lung) [%] | growth (HOP-62 NSCLC) [%] | growth (NCI-H460 lung) | growth (HOP-92 NSCLC) | growth (NCI-H522 lung) [%] | growth (A549/ATCC NSCLC) [%] | growth (786-0 renal) | growth (COLO 205 colon) [%] | growth (DU-145 prostate) [%] | growth (K-562 leukemia) | growth (MDA-MB-231 breast) [%] | growth (RXF 393 renal) | growth (SF-268 CNS) [%] | growth (SF-295 CNS) | growth (SF-539 CNS) | growth (UACC-257 melanoma) [%] | growth (M14 melanoma) | growth (MALME-3M melanoma) [%]
Cc1ccc(S(=O)(=O)N2CCc3ccccc3CC2)cc1 | 54.5 | 54.3 | 99 | 97.9 | 90.8% | 71.9% | 74.1 | 72.1 | 79.3% | 81 | 84.1 | 63.9% | 83.7 | 80.3% | 97.5 | 73% | 97% | 52.7 | 80.6% | 
Cc1cc(=O)oc2cc(OCc3cn(CC(O)CO)nn3)ccc12 (stereo not drawn) | 94.1 | 104 | 109 | 103 | 111% | 111% | 107 | 105 | 111% | 108 | 103 | 96.1% | 104 |  | 109 | 107% | 95.9% | 112 | 106% | 109
COc1c(C)c(C)c(OC)c2c1[nH]c(=O)c1c3cccnc3cn21 | 103 | 99 | 153 | 92.6 | 104% | 102% | 98.4 | 114 | 114% | 118 | 111 | 102% | 86.1 | 116% | 112 | 119% | 103% | 126 | 103% | 
O=[N+]([O-])C1CC2C=CC1C2 (stereo not drawn) | 100 | 94.9 | 91.1 | 93.3 | 108% | 110% | 101 | 92.3 | 90.4% | 115 | 94.7 | 101% | 111 | 99% | 89.6 | 92.8% | 102% | 105 | 98.7% | 
CS(=O)(=O)Nc1ccc([N+](=O)[O-])cc1Oc1ccccc1 | 92.6 | 96 | 103 | 93 | 102% | 51.8% | 92.6 | 89.3 | 98.4% | 99.7 | 100 | 78% | 118 |  | 98.4 | 84.2% | 104% | 94.7 | 105% | 92.4
CCOc1nc(-c2ccccc2)cc2c(O)c(C(=O)N/N=C/c3ccc(OC)cc3)[nH]c(=O)c12 | 97.9 | 109 | 124 | 105 | 101% | 74.6% | 83.1 | 110 | 116% | 87.7 | 122 | 74.4% | 126 | 6.86% (active) | 112 | 91% | 93.2% | 130 | 110% | 
COc1cc(N=C2C(=O)N(Cc3ccccc3)c3ccccc32)cc(OC)c1OC | 89.9 | 88.3 | 108 | 101 | 103% | 35.6% | 75 | 103 | 103% | 114 | 104 | 97.4% | 105 | -23% (active) | 97.4 | 94.3% | 93% | 96.6 | 98.2% | 
CCOC(=O)c1cc2c(n1Cc1ccccc1)-c1oncc1CC2 | 89.5 | 84.4 | 60.4 | 92.5 | 19.6% | 75.6% | 41.1 | 89.1 | 107% | 86.2 | 82.8 | 15.3% | 95.8 | 94.6% | 54.2 | 64.5% | 90.5% | 103 | 99.6% | 
CCOC(=O)C(CCC1=NC(C)(C)CC(C)O1)C(=O)OCC (stereo not drawn) | 77.7 | 95.1 | 137 | 93.8 | 51.5% | 95.3% | 62.5 | 101 | 107% | 92 | 10.4 | 85% | 106 | 85% | 98 | 74.5% | 102% | 105 | 84% | 
CC1(C)CCc2cc(-c3ccn(S(=O)(=O)c4ccc(Cl)cc4)n3)ccc2O1 | 65.5 | 74.4 | 94.2 | 92.9 | 73.8% | 8% (active) | 66.2 | 67.4 | 71.4% | 117 | 88.3 | 52.4% | 76.4 | 89% | 90.7 | 78.7% | 101% | 64.9 | 80.1% | 
COc1ccc2nc(/C=C/c3ccc(N(C)C)cc3)sc2c1 | 89.5 | 99.5 | 99.6 | 108 | 110% | 93.3% | 90.6 | 105 | 93% | 145 | 111 | 73.5% | 95.6 |  | 102 | 93.1% | 103% | 119 | 103% | 97.4
O=c1[nH]c(=O)n(C2C[C@@H](O)[C@@H](CO)O2)cc1F (stereo partly drawn) | 15.9 | 50.4 | 57.6 | 27.7 | 6.58% (active) | 38.9% | 20.1 | 22.2 | 8.75% (active) | 36.7 | 37 | 9.63% (active) | 62.1 |  | 24.1 | 8.65% (active) | 5.71% (active) | 67.8 | -6.77% (active) | 52.7
O=[N+]([O-])c1ccc2c(c1)Cc1cc(I)ccc1-2 | 99.4 | 97.7 | 104 | 113 | 98.4% | 89.4% | 95.7 | 94.7 | 90% | 108 | 116 | 95.6% | 102 | 101% | 103 | 82.5% | 116% | 108 | 101% | 
O=C(CCc1ccccc1)N1CCN(C(=O)CCc2ccccc2)CC1 | 101 | 99.3 | 95.2 | 105 | 114% | 84.1% | 98.3 | 99.9 | 94.6% | 102 | 140 | 108% | 90.8 | 109% | 117 | 111% | 104% | 92.6 | 95.9% | 
O=C(O)c1cc(C(F)(F)F)cc(C(F)(F)F)c1 | 101 | 111 | 102 | 103 | 107% | 121% | 102 | 101 | 93.7% | 113 | 116 | 95.2% | 104 | 105% | 106 | 102% | 105% | 101 | 91.1% | 
COc1cc(/C=C/C(=O)c2cc(-c3ccccc3)ccc2O)cc(OC)c1OC | 66.3 | 93.4 | 86.1 | 83.8 | 67.6% | 61.3% | 54.9 | 85 | 94% | 91.5 | 91 | 34% | 71 | 97.8% | 83.2 | 74.6% | 80.2% | 69.9 | 96.7% | 
CC(C)CCN(CCCNc1c2c(nc3cc(Cl)ccc13)CCCC2)CCC(C)C | 62.3 | 53.8 | 75 | 77.9 | 55.7% | 12.3% | 82.1 | 85.4 | 80.1% | 32.6 | 72.1 | 22.7% | 21.8 | 59.9% | 73.9 | 66.7% | 69.8% | 71.4 | 4.03% (active) | 
